Reference: the supplement of paper PMC3414501
Where a name gives a salt, the structure may show the parent alone. Values without a mark were called inactive.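 How the source made its calls: active = score above 5; some higher scores were not called.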

Each compound was assayed on S. cerevisiae SK1 pCDA2-eGFP (USY613), sporulating (assay: CDA2-GFP sporulation assay sensitivity score (z-score vs DMSO controls); higher = stronger inhibition of sporulation, active = hit call of the paper).
In the case of `CC[C@H](C)C(=O)O[C@H]1C[C@H](O)C=C2C=C[C@H](C)[C@H](CC[C@@H](O)C[C@@H](O)CC(=O)O)[C@H]21` [Pravastatin sodium] (stock concentration (mM, diluted 1:100): 9.5), the “CDA2-GFP sporulation assay sensitivity score” value is reported as -1.3.
For `CC(CCCCC(=O)Nc1ccc(C(F)(F)F)cc1)NCCc1cnc[nH]1` (stereo unspecified) (stock concentration (mM, diluted 1:100): 10), the “CDA2-GFP sporulation assay sensitivity score” value was 2.58.
In the case of `CC(C)OC(=O)CCC/C=C\C[C@@H]1[C@@H](CC[C@@H](O)CCc2ccccc2)[C@H](O)C[C@@H]1O` [Latanoprost] (stock concentration (mM, diluted 1:100): 10.3), the “CDA2-GFP sporulation assay sensitivity score” value is reported as 8.85 (active).
`O=C(c1ccc(F)cc1)C1CCN(CCn2c(=S)[nH]c3ccccc3c2=O)CC1` [Altanserin] (stock concentration (mM, diluted 1:100): 10) was tested, and the “CDA2-GFP sporulation assay sensitivity score” value was 2.43.
For `O=C1C(c2c(O)[nH]c3ccccc23)=Nc2ccccc21` [Indarubicin] (stock concentration (mM, diluted 1:100): 10), the “CDA2-GFP sporulation assay sensitivity score” value was 9.61.
With `CCCCN1CCCC1CNC(=O)c1cc(C#N)c2ccccc2c1OC` (stereo unspecified) [Nafadotride] (stock concentration (mM, diluted 1:100): 10) the “CDA2-GFP sporulation assay sensitivity score” value was 3.66.
For `CCOC(=O)c1ccc(OC(=O)CCCCCNC(=N)N)cc1` [Gabexate mesylate] (stock concentration (mM, diluted 1:100): 7.7), the “CDA2-GFP sporulation assay sensitivity score” value was 2.43.
In the case of `COc1cc(C(=O)NC2CCCNC2)cc(OC)c1OC` (stereo unspecified) [Troxipide] (stock concentration (mM, diluted 1:100): 10.1), the “CDA2-GFP sporulation assay sensitivity score” value is reported as -0.11.
In the case of `NC[C@H]1CC[C@H](C(=O)Oc2ccc(CCC(=O)O)cc2)CC1` [Cetraxate hydrochloride] (stock concentration (mM, diluted 1:100): 9), the “CDA2-GFP sporulation assay sensitivity score” value is reported as -0.06.
With `O=C(O)/C=C/c1ccc(Cn2ccnc2)cc1` [Ozagrel hydrochloride] (stock concentration (mM, diluted 1:100): 8.6) the “CDA2-GFP sporulation assay sensitivity score” value was 0.27.
With `Nc1ccc2cn[nH]c2c1` [6-Aminoindazole] (stock concentration (mM, diluted 1:100): 10) the “CDA2-GFP sporulation assay sensitivity score” value was 2.67.
With `CCN(CC)CC1CCCCN1CC(=O)N1c2ccccc2C(=O)Nc2cccnc21` (stereo unspecified) [Otenzepad] (stock concentration (mM, diluted 1:100): 10) the “CDA2-GFP sporulation assay sensitivity score” value was 0.65.
With `COc1cc2nc(N3CCN(C(=O)c4ccco4)CC3)nc(N)c2cc1OC` [Prazosin] (stock concentration (mM, diluted 1:100): 10) the “CDA2-GFP sporulation assay sensitivity score” value was 1.07.
For `CN1C2CCCC1CC(NC(=O)c1nn(C)c3ccccc13)C2` (stereo unspecified) [Granisetron hydrochloride] (stock concentration (mM, diluted 1:100): 9), the “CDA2-GFP sporulation assay sensitivity score” value was 2.25.
`COc1cc(C)c(Cc2cnc(N)nc2N)cc1OC` [Ormetoprim] (stock concentration (mM, diluted 1:100): 10) was tested, and the “CDA2-GFP sporulation assay sensitivity score” value was 0.05.
With `Nc1nc2ccc(OC(F)(F)F)cc2s1` [Riluzole] (stock concentration (mM, diluted 1:100): 9.9) the “CDA2-GFP sporulation assay sensitivity score” value was 16.9 (active).
In the case of `O=C(O[C@H]1[C@H](Oc2ccccc2COC(=O)C2(O)C=CCCC2=O)O[C@H](CO)[C@@H](O)[C@@H]1O)c1ccccc1` (stereo partly specified) [Tremulacin] (stock concentration (mM, diluted 1:100): 10), the “CDA2-GFP sporulation assay sensitivity score” value is reported as 3.04.
With `O=c1[nH]c(=O)n(C2CCCO2)cc1F` (stereo unspecified) [Ftorafur] (stock concentration (mM, diluted 1:100): 10) the “CDA2-GFP sporulation assay sensitivity score” value was 0.02.
For `OCc1cccnc1` [3-Pyridinemethanol] (stock concentration (mM, diluted 1:100): 10), the “CDA2-GFP sporulation assay sensitivity score” value was 2.69.
With `CC(Cc1ccccc1)(NC(=O)CN)c1ccccc1` (stereo unspecified) [Remacemide] (stock concentration (mM, diluted 1:100): 10) the “CDA2-GFP sporulation assay sensitivity score” value was 2.76.
`CC(C)(C)C(O)/C=C/c1ccc2c(c1)OCO2` (stereo unspecified) [Stiripentol] (stock concentration (mM, diluted 1:100): 10) was tested, and the “CDA2-GFP sporulation assay sensitivity score” value was 5.09.
In the case of `CCOC(=O)O[C@]1(C(=O)OCCl)CC[C@H]2[C@@H]3CCC4=CC(=O)C=C[C@]4(C)[C@H]3[C@@H](O)C[C@@]21C` [Loteprednol etabonate] (stock concentration (mM, diluted 1:100): 10), the “CDA2-GFP sporulation assay sensitivity score” value is reported as 0.
For `Nc1ccn([C@@H]2O[C@H](CO)[C@@H](O)[C@@H]2O)c(=O)n1` [Cytarabine] (stock concentration (mM, diluted 1:100): 10), the “CDA2-GFP sporulation assay sensitivity score” value was -0.45.
With `CNC(=N)NCCC[C@H](N)C(=O)O` [omega-N-Methylarginine] (stock concentration (mM, diluted 1:100): 9.3) the “CDA2-GFP sporulation assay sensitivity score” value was 1.34.
In the case of `O=C(NCCO[N+](=O)[O-])c1cccnc1` [Nicorandil] (stock concentration (mM, diluted 1:100): 10), the “CDA2-GFP sporulation assay sensitivity score” value is reported as -0.11.
`C[C@H]1C[C@H]2[C@@H]3CCC4=CC(=O)C=C[C@]4(C)[C@@]3(Cl)[C@@H](O)C[C@]2(C)[C@@]1(O)C(=O)CO` [Beclomethasone] (stock concentration (mM, diluted 1:100): 10) was tested, and the “CDA2-GFP sporulation assay sensitivity score” value was 1.56.
`Cc1nccn1CC1CCc2c(c3ccccc3n2C)C1=O` (stereo unspecified) [Ondansetron hcl] (stock concentration (mM, diluted 1:100): 8.9) was tested, and the “CDA2-GFP sporulation assay sensitivity score” value was -0.41.
For `CC(=O)NC[C@H]1CN(c2ccc(N3CCOCC3)c(F)c2)C(=O)O1` [Linezolide] (stock concentration (mM, diluted 1:100): 10), the “CDA2-GFP sporulation assay sensitivity score” value was 0.79.
`CC(=O)CCCCn1cnc2c1c(=O)n(C)c(=O)n2C` [Lomifylline] (stock concentration (mM, diluted 1:100): 10) was tested, and the “CDA2-GFP sporulation assay sensitivity score” value was -2.21.
In the case of `c1cnc(N2CCN(Cc3ccc4c(c3)OCO4)CC2)nc1` [Piribedil] (stock concentration (mM, diluted 1:100): 9.7), the “CDA2-GFP sporulation assay sensitivity score” value is reported as 6.47.
`O=C1CC[C@@H](C(=O)N2CSC[C@H]2C(=O)O)N1` [Pidotimod] (stock concentration (mM, diluted 1:100): 10) was tested, and the “CDA2-GFP sporulation assay sensitivity score” value was 0.46.
For `CNCC[C@H](Oc1cccc2ccccc12)c1cccs1` [Duloxetine] (stock concentration (mM, diluted 1:100): 10), the “CDA2-GFP sporulation assay sensitivity score” value was 1.64.
In the case of `COc1cc(CNC(=O)CCCC/C=C/C(C)C)ccc1O` [Capsaicin] (stock concentration (mM, diluted 1:100): 10), the “CDA2-GFP sporulation assay sensitivity score” value is reported as -1.12.
In the case of `CCCN[C@H]1CCc2nc(N)sc2C1` [Pramipexole hydrochloride] (stock concentration (mM, diluted 1:100): 7.1), the “CDA2-GFP sporulation assay sensitivity score” value is reported as -0.08.
`C#C[C@]1(O)CC[C@H]2[C@@H]3CCc4cc(OC)ccc4[C@H]3CC[C@@]21C` [Mestranol] (stock concentration (mM, diluted 1:100): 10) was tested, and the “CDA2-GFP sporulation assay sensitivity score” value was 4.85.
In the case of `COc1ccc2c(c1)c(CC(=O)O)c(C)n2C(=O)c1ccc(Cl)cc1` [Indomethacin] (stock concentration (mM, diluted 1:100): 10.5), the “CDA2-GFP sporulation assay sensitivity score” value is reported as 0.38.
